Data as given in PubChem BioAssay (NCI).
This is part of a sample that, as a whole, favours compounds with a hit. Of some 79,000 tested, about 15% had one in any assay. Calls of active or inactive are those of the source. No stated cut-off is given here; in the data, active means growth inhibition above about 70%; inactive means the rest.

Tests used:
[1] = NCI Yeast Anticancer Drug Screen. Data for the rad50 strain (AID 155);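 further: 0% = growth of vehicle-only cultures of the same strain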; settings: S. cerevisiae rad50 strain growth inhibition, active compounds read high
In short: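 Vehicle-treated cultures provide the reference for the growth inhibition reported for compound-exposed, repair-deficient yeast.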

[2] = NCI Yeast Anticancer Drug Screen. Data for the mec2-1 strain (AID 157); settings: S. cerevisiae mec2-1 strain, active compounds read high
In short: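 Strain: mec2-1 (DNA repair/cell cycle alteration). Compound exposure, then growth measured; inhibition expressed relative to vehicle.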

[3] = NCI Yeast Anticancer Drug Screen. Data for the sgs1 mgt1 strain (AID 161);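 further: 0% = growth of cultures given vehicle only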; settings: S. cerevisiae sgs1 mgt1 strain, active compounds read high
In short: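 Read-out: growth inhibition vs vehicle controls. Cells: mutant yeast strain deficient in DNA damage repair.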

[4] = NCI Yeast Anticancer Drug Screen. Data for the cln2 rad14 strain (AID 165);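 further: 0% = growth equal to vehicle treated cultures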; settings: S. cerevisiae cln2 rad14 strain, active compounds read high
In short: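 Compounds are applied to the cln2 rad14 yeast strain, and growth is then compared with that of vehicle-treated cultures to give inhibition.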

[5] = NCI Yeast Anticancer Drug Screen. Data for the bub3 strain (AID 167); settings: S. cerevisiae bub3 mutant strain, active compounds read high
In short: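 Mutant yeast screening strain plus compound; vehicle-treated cultures serve as the 0% inhibition reference.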

[6] = NCI Yeast Anticancer Drug Screen. Data for the mlh1 rad18 strain (AID 175); settings: S. cerevisiae mlh1 rad18 strain growth inhibition, active compounds read high
In short: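 Read-out is yeast growth inhibition, calculated against vehicle-only controls. The compound was applied to a strain engineered with DNA damage repair alterations.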

[7] = at 5.0 µM (retest, dose inferred, filed as 0.5)
[8] = at 50.0 µM (retest, dose inferred, filed as 5.0)

Measured: growth inhibition

CCOC(=O)c1c(C)[nH]c(C(c2ccccc2)c2[nH]c(C)c(C(=O)OCC)c2C)c1C
active: [4]; [8] 86% | [4]; at 50.0 µM 75.2% | [5]; [8] 80% | [6]; [8] 74%
inactive: [1]; [7] -2% | [1]; [8] 65% | [1]; at 50.0 µM 44% | [2]; [7] -4% | [2]; [8] 64% | [2]; at 50.0 µM 43.4% | [3]; [7] 7% | [3]; [8] 69% | [3]; at 50.0 µM 66.5% | [4]; [7] 0% | [5]; [7] -5% | [5]; at 50.0 µM 46.2% | [6]; [7] 5% | [6]; at 50.0 µM 48.8%

c1ccc(CCc2c[nH]c3ccccc23)cc1
active: [3]; at 50.0 µM 72.5% | [5]; at 50.0 µM 87.5%
inactive: [1]; [7] -7% | [1]; [8] -1% | [1]; at 50.0 µM 59.6% | [2]; [7] 0% | [2]; [8] 0% | [2]; at 50.0 µM 27.5% | [3]; [7] -7% | [3]; [8] 12% | [4]; [7] -52% | [4]; [8] -2% | [4]; at 50.0 µM 5.9% | [5]; [7] -14% | [5]; [8] 41% | [6]; [7] -8% | [6]; [8] 43% | [6]; at 50.0 µM 49%

COc1ccc(-c2c(C#N)c(-c3ccc(C)cc3)n(NS(=O)(=O)c3ccc(C)cc3)c(=O)c2C#N)cc1
inactive: [1]; [7] -2% | [1]; [8] 55% | [2]; [7] -2% | [2]; at 50.0 µM 68.7% | [3]; [7] -3% | [3]; [8] 44% | [4]; [7] -5% | [4]; [8] 68% | [4]; at 50.0 µM 64.1% | [5]; [7] 4% | [5]; [8] 65% | [6]; [7] -2% | [6]; [8] 62%
active: [1]; at 50.0 µM 71.3% | [2]; [8] 70% | [3]; at 50.0 µM 84.7% | [5]; at 50.0 µM 79.4% | [6]; at 50.0 µM 83.6%

CC1=NC(C)=C(/C(C)=N/NC(=O)c2ccccc2O)C(C)/C1=C(/C)NNC(=O)c1ccccc1O (configuration not stated)
active: [1]; at 50.0 µM 74.7% | [2]; at 50.0 µM 75% | [3]; at 50.0 µM 81.1% | [5]; at 50.0 µM 82.8% | [6]; at 50.0 µM 80%
inactive: [1]; [7] 16% | [1]; [8] 16% | [2]; [7] 12% | [2]; [8] 12% | [3]; [7] -1% | [3]; [8] -1% | [4]; [7] -2% | [4]; [8] -2% | [4]; at 50.0 µM 62% | [5]; [7] -3% | [5]; [8] -3% | [6]; [7] 2% | [6]; [8] 2%

NC(=O)NN=C1CSSC1
active: [1]; at 50.0 µM 96.2% | [2]; at 50.0 µM 76.5% | [5]; at 50.0 µM 77.8% | [6]; [8] 72% | [6]; at 50.0 µM 94.2%
inactive: [1]; [7] 7% | [1]; [8] 48% | [2]; [7] 4% | [2]; [8] 23% | [3]; [7] 3% | [3]; [8] 34% | [3]; at 50.0 µM 58% | [4]; [7] -9% | [4]; [8] -6% | [4]; at 50.0 µM -3.8% | [5]; [7] 1% | [5]; [8] 2% | [6]; [7] -1%

N#CSCc1ccc(CSC#N)c(Cl)c1
active: [1]; [8] 93% | [2]; [8] 91% | [3]; [8] 91% | [4]; [8] 88% | [5]; [8] 98% | [6]; [8] 96% | [6]; at 50.0 µM 93.3%
inactive: [1]; [7] 10% | [1]; at 50.0 µM 59.7% | [2]; [7] 0% | [2]; at 50.0 µM 40.4% | [3]; [7] 18% | [3]; at 50.0 µM 41% | [4]; [7] 4% | [4]; at 50.0 µM 60.8% | [5]; [7] 11% | [5]; at 50.0 µM 39.1% | [6]; [7] 4%

NCCCSc1ccc(Br)cc1
inactive: [1]; [7] -10% | [1]; [8] 13% | [1]; at 50.0 µM 9.6% | [2]; [7] -4% | [2]; [8] -5% | [2]; at 50.0 µM 34.3% | [3]; [7] -4% | [3]; [8] 47% | [3]; at 50.0 µM 20.1% | [4]; [7] 0% | [4]; [8] 17% | [4]; at 50.0 µM 35.1% | [5]; [7] -22% | [5]; [8] -21% | [5]; at 50.0 µM 8.3% | [6]; [7] -4% | [6]; [8] 13% | [6]; at 50.0 µM 8.5%

N#Cc1c(-c2ccc(Cl)cc2)c(-c2ccc(Cl)cc2)nn(CCOC(=O)CCC(=O)O)c1=O
active: [1]; [8] 76% | [1]; at 50.0 µM 89% | [2]; [8] 76% | [2]; at 50.0 µM 88.8% | [3]; at 50.0 µM 78.1% | [4]; [8] 86% | [4]; at 50.0 µM 85.2% | [5]; [8] 83% | [5]; at 50.0 µM 84% | [6]; [8] 81% | [6]; at 50.0 µM 87%
inactive: [1]; [7] 8% | [2]; [7] -3% | [3]; [7] 22% | [3]; [8] 66% | [4]; [7] -3% | [5]; [7] 16% | [6]; [7] 8%

O=C1/C(=C/c2ccccc2)CCCc2ccccc21
inactive: [1]; [7] -2% | [1]; [8] 28% | [1]; at 50.0 µM 59.8% | [2]; [7] 7% | [2]; [8] 62% | [2]; at 50.0 µM 49.5% | [3]; [7] 14% | [4]; [7] -10% | [4]; [8] 14% | [4]; at 50.0 µM 19.7% | [5]; [7] 10% | [6]; [7] 10%
active: [3]; [8] 79% | [3]; at 50.0 µM 86% | [5]; [8] 75% | [5]; at 50.0 µM 74.8% | [6]; [8] 73% | [6]; at 50.0 µM 75%
